High-throughput results: PubChem BioAssay, National Center for Advancing Translational Sciences (NCATS)
HEK293 viab: GF-AFC viability counterscreen for inhibitors of alpha-synuclein gene (SNCA) expression. HEK-293-SNCA-luc viability, GF-AFC fluorescence, 24 h. Potency, µM (titrated, usually from 57.1 µM), for inactives: at the highest dose activity change, negative = cytotoxicity, actives largely listed as cytotoxic. 150,000 compounds, 0.12% hits;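 further: 0% = DMSO-treated cells and -100% = medium-only wells without cells; nearly all actives have a fitted effect of over 30% in size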
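Cytotoxicity counterscreen: after 24 h compound treatment of genome-edited SNCA-luciferase HEK-293 cells, live-cell protease substrate GF-AFC read by fluorescence after 30 min; activity scaled between DMSO (0%) and medium-only (-100%), curves Hill-fitted.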
FLuc inh: Firefly luciferase inhibition profiling of diverse chemical library using quantitative high-throughput screening. Luciferin 4-monooxygenase (Photinus pyralis), P08659. Potency, µM (doses to about 115 µM), actives largely listed as inhibitors. 76,000 compounds, 2.5% hits. purified P. pyralis luciferase, luminescence, biochemical; further: nearly all actives have a fitted effect of over 65% in size
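Inhibitors were tested against purified firefly luciferase in a biochemical, low-substrate format (both substrates at 10uM) and luminescence measured with a CCD imager.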
HEK293 tox: Cytotoxic Profiling in HEK 293 Cell Line of Diverse Libraries Using Quantitative High-Throughput Screening. HEK 293 viability, ATP luminescence (CellTiter-Glo), 48-72 h. Potency, µM (highest dose often 115 µM), without a hit: at the top dose activity change, negative = cytotoxicity, most hits filed as inhibitors. 94,000 compounds, 6.6% hits. AID 1345083, 2018; further: nearly all actives have a fitted effect of over 60% in size
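HEK 293 seeded at 250 cells/well receive compound via pintool. After 48 or 72 hr at 37 degree Celsius, 5% CO2 and 95% humidity, CellTiter-Glo is dispensed and luminescence read following 10 min at room temperature.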
NPR1 antag: Natriuretic polypeptide receptor (hNpr1) antagonism - Primary qHTS; Atrial natriuretic peptide receptor 1 (Homo sapiens), P16066; HEK293 hNpr1 GloSensor cGMP, ANP-stimulated luminescence; Potency, µM (titrated, usually from 46.3 µM), inactives show at the highest dose activity change, negative = inhibition, most hits filed as inhibitors; 76,000 compounds, 1.6% hits; calls by dose curve; further: nearly all actives have a fitted effect of over 60% in size
Target sequence (P16066 whole entry, looked up): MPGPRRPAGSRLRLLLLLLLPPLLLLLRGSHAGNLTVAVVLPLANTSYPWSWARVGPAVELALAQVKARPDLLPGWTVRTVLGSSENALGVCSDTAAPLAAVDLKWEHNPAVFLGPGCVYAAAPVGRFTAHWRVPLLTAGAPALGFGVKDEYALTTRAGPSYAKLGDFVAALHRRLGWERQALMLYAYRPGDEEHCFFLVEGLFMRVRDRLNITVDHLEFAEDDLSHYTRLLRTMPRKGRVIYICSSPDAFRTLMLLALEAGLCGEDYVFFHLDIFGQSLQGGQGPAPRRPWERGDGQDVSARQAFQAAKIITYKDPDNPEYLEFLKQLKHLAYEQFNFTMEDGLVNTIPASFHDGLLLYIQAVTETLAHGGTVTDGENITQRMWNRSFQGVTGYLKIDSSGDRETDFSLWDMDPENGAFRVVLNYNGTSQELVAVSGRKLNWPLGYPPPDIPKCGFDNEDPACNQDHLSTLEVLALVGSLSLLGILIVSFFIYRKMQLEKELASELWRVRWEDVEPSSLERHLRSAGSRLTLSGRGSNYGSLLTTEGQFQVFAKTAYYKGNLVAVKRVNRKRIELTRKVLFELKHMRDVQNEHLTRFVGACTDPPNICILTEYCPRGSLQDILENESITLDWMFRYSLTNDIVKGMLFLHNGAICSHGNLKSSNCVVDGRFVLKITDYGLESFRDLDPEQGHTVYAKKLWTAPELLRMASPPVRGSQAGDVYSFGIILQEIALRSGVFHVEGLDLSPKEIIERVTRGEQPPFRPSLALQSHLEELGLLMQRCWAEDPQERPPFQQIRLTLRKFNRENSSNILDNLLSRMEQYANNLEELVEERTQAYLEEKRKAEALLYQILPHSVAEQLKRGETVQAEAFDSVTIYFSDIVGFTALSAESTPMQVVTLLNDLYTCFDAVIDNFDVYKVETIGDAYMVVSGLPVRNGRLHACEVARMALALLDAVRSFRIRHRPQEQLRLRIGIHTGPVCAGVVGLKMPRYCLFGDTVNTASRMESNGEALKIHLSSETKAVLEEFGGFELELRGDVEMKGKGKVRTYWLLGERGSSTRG
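HEK293 cells stably expressing human Npr1 and cGMP GloSensor pGS-40F, loaded 2 h with 2% GloSensor reagent, given compound 30 min at room temperature. Luminescence read before and 20 min after 0.1 nM hNppA.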
SNCA expr inh: Primary qHTS assay for inhibitors of alpha-synuclein gene (SNCA) expression; 140,000 compounds, 0.17% hits; Potency, µM (highest dose often 57.2 µM), inactives show at the top dose activity change, negative = inhibition, most hits filed as inhibitors; HEK-293 SNCA-luciferase knock-in, luminescence, 24 h;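 further: plate controls were DMSO cells for no effect and cell-free wells for full effect; nearly all actives have a fitted effect of over 45% in size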
3T3 cytotox: Cytotoxic Profiling in NIH 3T3 Cell Line of Diverse Libraries Using Quantitative High-Throughput Screening. NIH 3T3 viability, CellTiter-Glo ATP luminescence, 48-72 h. Potency, µM (series often up to 96.7 µM), inactives show at the highest dose activity change, negative = cytotoxicity, actives largely listed as inhibitors. 94,000 compounds, 4.3% hits. AID 1345082, 2018; further: nearly all actives have a fitted effect of over 55% in size
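First NIH 3T3 cells are plated at 400 cells/well; next compound is pinned in; then plates incubate 48 or 72 hr at 37 °C; finally CellTiter-Glo is added and luminescence read after 10 min.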
* = called active by the depositor; i = inactive; ? = inconclusive; · = not tested or not shown; [ ] = dose if it differs, or a comment. An excerpt weighted towards active compounds, which were near 7.2% of everything screened. Unless noted, the call rests on the fitted dose curve; in most records, active means well fitted curve in the direction sought with a large enough effect; inconclusive means small, poorly fitted or top-dose-only effect, or another doubt; inactive means no such curve, though single readings can be large; an effect the other way counts as inactive or inconclusive. Unless noted, on the % scale 0 is the no-effect control and ±100 the full control effect; potency means the concentration at half of the fitted maximal effect.

SMILES | HEK293 viab | FLuc inh | HEK293 tox | NPR1 antag | SNCA expr inh | 3T3 cytotox
Cc1ccc2oc([C@H]3CCN(Cc4c[nH]c5ccccc45)C3)nc2c1 | ? | i | 32µM* | ? | 5%[87.6 µM] | 56µM*
Cc1nn(C)c(C)c1CCCN(C)C(=O)C1N(C(C)C)C(=O)C12CCCC2 (stereo unspecified) | 1% | i | -12% | 2% | -25% | i
COc1cccc(-c2ccc(C(=O)N3CCC(NC(=O)c4ccc(Cl)cc4)CC3)cc2)c1 | 6%[12.5 µM] | · | -5% | · | -18% | -30%
CC1(CNc2ccccc2)COc2ccc(C(=O)NCCc3ccccc3)cc2N1 (stereo unspecified) | -18%[87.6 µM] | ? | ? | 0%[70.6 µM] | -4%[87.6 µM] | 28µM*
O=C(c1cc(Cl)ccc1Cl)N1CCN(c2cc(-c3cccs3)[nH]n2)CC1 | -18% | i | 45µM* | ? | 12% | ?
COCCN1CCC2(C1)CN(C)c1ccc(C(=O)NCc3ccccc3)cc12 (stereo unspecified) | 5%[87.6 µM] | 20µM* | ? | 3%[70.6 µM] | 124%[87.6 µM] | ?
O=C(NCC1CCN(c2cc(-c3ccc(Cl)cc3)[nH]n2)CC1)c1cc(C2CC2)[nH]n1 | -16% | ? | ? | ? | 6% | 35µM*
O=C1C(c2ccccc2)CC2(CCN(Cc3cccc(O)c3)CC2)CN1C1CC1 (stereo unspecified) | -1% | i | -7% | -11% | -2% | -2%
CC(=O)Nc1ccc(NC(=O)CN2C(=O)NC3(CCC(C(C)(C)C)CC3)C2=O)cc1 (stereo unspecified) | -4% | i | ? | 2% | ? | ?
O=C(NCC1CC1)c1nc2c(o1)CCN(Cc1cccc(F)c1)CC2 | 6%[87.6 µM] | i | ? | ? | 35%[87.6 µM] | ?
CNC(=O)CCn1ncc2cc(OC3CCc4cccc(-c5ccc(O)c(F)c5)c43)ccc21 (stereo unspecified) | -11% | i | ? | 2% | -9% | 40µM*
Cc1cc(=O)n(CC(=O)Nc2cccc(C)c2C)c(N(C)Cc2ccccc2)n1 | -13% | i | ? | -17% | -21% | ?
c1ccc(-c2nc(-c3ccc(OC4CNC4)cc3)no2)cc1 | ? | 4µM* | ? | ? | -75% | 16µM*
CC(=O)Nc1cccc(-c2ccc3c(n2)CN(Cc2nc4ccccc4s2)C(=O)CO3)c1 | -9% | ? | ? | -7% | 16% | ?
Cc1ccsc1C(=O)NC1CCN(C(=O)N2CC3CC(C2)[C@H]2CCCC(=O)N2C3)CC1 (stereo partly specified) | -10% | i | -6% | 3% | 23% | -4%
COCCN[C@@H]1C[C@@H]2c3[nH]c4ccccc4c3C[C@@H](C(=O)OC)N2[C@H](c2ccccc2)C1 | -13%[87.6 µM] | ? | 28µM* | ? | -12%[87.6 µM] | 32µM*
CCCNc1cc(N2CCC(CCC(=O)Nc3cccc(C)c3)CC2)ncn1 | -2% | 20µM* | i | -23% | 2µM* | 0%
CC(C)c1noc(CC2CCN(C(=O)c3ccccc3Cl)CC2)n1 | ? | i | ? | -28% | 1% | ?
O=C(O)CCn1ncc2cc(OCC3CCN(C(=O)c4cc(F)ccc4Cl)CC3)ccc21 | 2% | i | -2% | · | 5% | 32µM*
COc1ccc(Cl)cc1C(C(=O)O)N1CCCN(c2ncccn2)CC1 (stereo unspecified) | 4% | i | 1% | 3% | 0% | i
COc1cccc(C(=O)N2CCC3(CC2)Cc2ccccc2NC3=O)c1 | -5% | i | 45µM* | -2% | -3% | 35µM*
CCOC(=O)C1=CN(CC(=O)Nc2ccccc2Cl)S(=O)(=O)N=C1C | 4% | i | 1% | 5% | -14% | -6%
CC(C)CCN1CCOc2cc(C(=O)Nc3ccccc3)ccc2C1 | -24%[87.6 µM] | i | ? | -21%[70.6 µM] | 30%[87.6 µM] | 11µM*
CCCOc1cccc(C(=O)Nc2cccc3cccnc23)c1 | 6% | · | · | · | 45% | ·
NC(=O)c1c(OCc2c(F)cc(Br)cc2F)nsc1NC(=O)NCCCCN1CCCC1 | ? | · | · | · | 6.1µM* | ·
SMILES | HEK293 viab | FLuc inh | HEK293 tox | NPR1 antag | SNCA expr inh | 3T3 cytotox
O=C(c1ccc(Cl)cc1)N1CCC(C(=O)N2CCC(c3nc4ncccc4[nH]3)C2)CC1 (stereo unspecified) | -5%[12.5 µM] | · | 0% | · | 32% | -15%
O=C(Nc1nnc2n1CCS2)c1ccccc1 | -4% | · | · | · | 72% | ·
OCC1(Cc2ccccc2)CCCN(Cc2cn[nH]c2-c2ccc(F)cc2)C1 (stereo unspecified) | 7% | i | ? | 1% | ? | -29%
Cc1cc(C)c(CNC(=O)c2nc(-c3ccccc3)cc3[nH]ccc23)c(=O)[nH]1 | ? | i | ? | -1%[70.6 µM] | -6%[87.6 µM] | ?
O=C1CCN(CC(O)C(F)(F)F)c2cc3c(cc2CN1Cc1ccco1)OCO3 (stereo unspecified) | · | · | -17% | · | · | ?
CN1CCN(c2nc3c(c(=O)[nH]2)CCN(Cc2ccc(C#N)cc2)CC3)CC1 | -1% | i | 10% | 2% | 3% | 4%
COc1cccc(CN2CCC[C@@H](O)[C@H](NC(=O)c3ccc(OCc4ccccc4)cc3)C2)c1 | -21% | i | ? | -15% | ? | 35µM*
CSc1cccc(NC(=O)c2ccc3c(c2)N(C)C2CCCCN2C3=O)c1 (stereo unspecified) | 20%[12.5 µM] | ? | 40µM* | -7% | ? | ?
COc1ccc(NC(=O)c2sc3nc4c(cc3c2N)CN(Cc2ccccc2)CC4)cc1OC | -2% | · | · | · | 12% | ·
COc1ccc(C2(C(=O)N3CCCC3c3nc(C4CCOCC4)no3)CC2)cc1 (stereo unspecified) | 9% | i | -22% | 0% | 1% | -17%
COCCn1c2c(c(=O)n1-c1ccccc1)CCN(C(=O)c1cc3ccccc3n1C)C2 | -8%[87.6 µM] | i | -5%[172 µM] | -1%[70.6 µM] | 1%[87.6 µM] | ?
O=C(Cc1c[nH]c2ncc(-c3ccc(Oc4ccccc4)cc3)cc12)NCc1cccnc1 | ? | i | 40µM* | ? | ? | ?
COc1cccc(-c2ccc(C(=O)N3CCC(NC(=O)c4ccc(Cl)nc4)CC3)cc2)c1 | 4%[12.5 µM] | · | ? | · | -4% | -24%
CC1(C)[C@H](Cc2cc(COc3ccccc3)on2)C[C@@H]1NC1CCOCC1 | -6%[87.6 µM] | i | ? | 4%[70.6 µM] | 12%[87.6 µM] | ?
